Experimental findings from ChEMBL document CHEMBL4513216, “Probing the Open Global Health Chemical Diversity Library for Multistage-Active Starting Points for Next-Generation Antimalarials” (ACS Infect Dis, 2020) are described below.

The whole screen tested about 68,000 compounds, of which about 2,700 (4%) showed an effect of 50% or more. The full list was thinned out, with strong results kept by preference.

The assay has as its system Plasmodium berghei. The assay is described as follows: Screen against P. berghei liver stage (PbLuc), transformed with Luciferase, at 2uM. The format is functional, HepG2. Conditions: tested at 2 uM.
Regarding `CN(Cc1ccccc1CN1CCCC1)C(=O)c1c(O)cccc1O`, the INHIBITION came out at 54.29%.

Turning to `CN(Cc1ccccc1CN1CCCC1)C(=O)c1c[nH]c(=O)[nH]1`, the INHIBITION stood at 0.31%.

On to `CN(CCN1CCCCCC1)C(=O)c1c(O)cccc1O`, for which the INHIBITION is -46.57%.

For `C1CCN(CCN2CCCCC2C2OCCO2)CC1` (stereo not given), the INHIBITION is listed as -26.04%.

For the compound `Cc1nnc(N2CCOC(C)(C(=O)N(C)C)C2)c2ccccc12` (stereo not given), the INHIBITION is 29.68%.

`Cc1nnc(N2CCOC(C)(C(=O)NC3CCCC3)C2)c2ccccc12` (stereo not given): the INHIBITION is listed as 51.88%.

Consider `CNC(=O)C1(C)CN(c2nnc(C)c3ccccc23)CCO1` (stereo not given), for which the INHIBITION is reported as 31.39%.

In the case of `CCn1ncc2c1C(COCC1CC1)N(Cc1ccccn1)CC2` (stereo not given), the INHIBITION amounted to 1.74%.

For `CC(C)c1nc(C2CCCN(C(=O)CCn3ccccc3=O)C2)no1` (stereo not given), the INHIBITION stood at 29.59%.

`CCc1nc(C2CCCN(C(=O)c3ccc(OC)cc3)C2)no1` (stereo not given): the INHIBITION is on record as 48.43%.

`CCOc1cc(C(=O)N2CCCC(c3noc(C)n3)C2)ccn1` (stereo not given): the INHIBITION is -29.94%.

For the compound `CCc1nc(C2CCCN(C(=O)CCn3ccccc3=O)C2)no1` (stereo not given), the INHIBITION worked out at 54.92%.

Consider `CC(C)c1nc(C2CCCN(C(=O)c3ccc4[nH]cnc4c3)C2)no1` (stereo not given), for which the INHIBITION was found to be 33.91%.

Turning to `CCOc1cc(C(=O)N2CCCC(c3noc(C(C)C)n3)C2)ccn1` (stereo not given), the INHIBITION is 64.16%.

`Cc1nc(C2CCCN(C(=O)CCn3ccccc3=O)C2)no1` (stereo not given): the INHIBITION is given as 47.23%.

As to `CCc1nc(C2CCCN(C(=O)c3ccc4[nH]cnc4c3)C2)no1` (stereo not given), the INHIBITION worked out at 52.52%.

Regarding `CCc1nc(C2CCCN(C(=O)c3ccc(O)nc3)C2)no1` (stereo not given), the INHIBITION is on record as 9.82%.

As to `CCOc1cc(C(=O)N2CCCC(c3noc(CC)n3)C2)ccn1` (stereo not given), the INHIBITION turned out to be 43.79%.

Turning to `CCc1nc(C2CCCN(C(=O)c3ccc(OC(C)C)nc3)C2)no1` (stereo not given), the INHIBITION amounted to 54.92%.

`CCc1nc(C2CCCN(C(=O)c3ccc4[nH]nnc4c3)C2)no1` (stereo not given): the INHIBITION was 38.72%.

Take `Cc1cccn2c(CNC(C)CCc3ccc(O)cc3)cnc12` (stereo not given): the INHIBITION is listed as -19.78%.

As to `Cc1cccc(C(=O)NC(C)CN2CCCC2=O)n1` (stereo not given), the INHIBITION was 5.91%.

For `c1ccc(CO[C@@H]2CC[C@H]3[C@H]2OCCN3Cc2ccsc2)nc1`, the INHIBITION was found to be 22.62%.

With `O=C(c1ccsc1)N1C[C@H]2CN(Cc3cccnc3)C(=O)[C@H]2C1`, the INHIBITION is 18.91%.

Regarding `CN1CCc2c(C#N)c(NCc3cccnc3)n3cnnc3c2C1`, the INHIBITION was -48.47%.

Turning to `CN(C)CC1CN(Cc2coc(-c3ccc(Cl)cc3)n2)CCO1` (stereo not given), the INHIBITION is recorded as 35.23%.

As for `O=C(O)C1(Oc2ccc3ccccc3c2)CCN(c2ccncc2)CC1`, the INHIBITION was 2.04%.

Consider `CCCc1n[nH]c(C2CN(C(=O)CCn3ccccc3=O)CCO2)n1` (stereo not given), for which the INHIBITION is 60.09%.

With `CCc1n[nH]c(C2CN(C(=O)CCn3ccccc3=O)CCO2)n1` (stereo not given), the INHIBITION was -27.5%.

Consider `CCCc1n[nH]c(C2CN(C(=O)Cn3ccccc3=O)CCO2)n1` (stereo not given), for which the INHIBITION was -53.98%.

In the case of `CC(C)NC(=O)N1CCCC(c2nnc(CN3CCOCC3)n2C)C1` (stereo not given), the INHIBITION is given as 10.02%.

`CC(NCc1cnc(N2CCOCC2)nc1)c1ccc(Cl)s1` (stereo not given): the INHIBITION is recorded as -62.93%.

As to `Cc1nc(C2CCCN2CCCS(=O)(=O)N(C)C)no1` (stereo not given), the INHIBITION is 9.36%.

As to `C[C@H](C(=O)N1Cc2ccccc2CC2(CCCN2C)C1)c1ccccc1` (stereo not given in full), the INHIBITION is 29.56%.

For `CCNC(=O)c1cn(C(C)(C)C)c2ncccc12`, the INHIBITION was determined as 40.4%.

For the compound `O=C(C1CCC1)N1CCCC1c1nnc2n1CCCCC2` (stereo not given), the INHIBITION was 41.56%.

With `O=C(C1CC1)N1CCCC1c1nnc2n1CCCCC2` (stereo not given), the INHIBITION is 58.29%.

Turning to `O=C(C1CCCC1)N1CCCC1c1nnc2n1CCCCC2` (stereo not given), the INHIBITION is -15.83%.

In the case of `C[C@@H]1CN(S(=O)(=O)N2CCCCCC2)C[C@@]1(O)C1CCC1`, the INHIBITION is recorded as 6.68%.

Consider `CCC(O)CN1CCN(C(=O)c2ccc(Cn3cccc3)cc2)CC1` (stereo not given), for which the INHIBITION is listed as -25.46%.

For the compound `O=C(Nc1cccnc1)[C@H]1C[C@H]2CN(Cc3ccc(F)cc3)C[C@@H]1O2`, the INHIBITION worked out at 6.35%.

Take `CNC(=O)CS(=O)(=O)NC1CCC(C)CC1` (stereo not given): the INHIBITION came out at 7.46%.

For `Cc1ccc(NC(=O)CS(=O)(=O)NC2CCC(C)CC2)nc1` (stereo not given), the INHIBITION was determined as 59.03%.

`CC1CCC(NS(=O)(=O)CC(=O)Nc2ccc(N3CCCC3)cn2)CC1` (stereo not given): the INHIBITION was -3.25%.

Take `CCN(CC)CCn1c(NC(=O)c2scnc2C)nc2ccccc21`: the INHIBITION is recorded as -34.06%.

On to `O=C(Nc1ccccc1Oc1cccc(F)c1)NC1CCS(=O)(=O)C1` (stereo not given), for which the INHIBITION was found to be 11.88%.

As to `CNC(=O)NC(=O)CSC(C)c1ccccc1F` (stereo not given), the INHIBITION came out at 20.74%.

`CC(=O)N1CCC(Cc2cncc(-c3c(C)n[nH]c3C)n2)C1` (stereo not given): the INHIBITION stood at 23.22%.

As to `CC(C)CN1CCC2(CCN(Cc3ccoc3)CC2)C1=O`, the INHIBITION is 44.43%.

`CCS(=O)(=O)Nc1cnn(Cc2cccc(F)c2)c1`: the INHIBITION was 3.58%.

For `CCS(=O)(=O)Nc1cnn(Cc2cccc(C)c2)c1`, the INHIBITION is reported as 52.95%.

In the case of `CCS(=O)(=O)Nc1cnn(Cc2cccc(Cl)c2)c1`, the INHIBITION came out at 20.19%.

For the compound `CC(C)COCc1cncc2c1CCN(Cc1cnn(C)c1)C2`, the INHIBITION is recorded as -40.42%.

For the compound `Cn1cc(CN2CCc3c(COCC4CC4)cncc3C2)cn1`, the INHIBITION is on record as -11.66%.

On to `COCc1cncc2c1CCN(Cc1cnn(C)c1)C2`, for which the INHIBITION turned out to be 53.98%.
